Out of some 310,000 compounds screened, about 11,000 (3.5%) were called active. About 8% were inconclusive and are not listed. Only a selection was taken, and actives are over-represented in it overall. A number with no mark means an inactive call. The call rests on the fitted dose curve; in most records, active means well fitted inhibition curve with a large enough effect; inconclusive means small, poorly fitted or top-dose-only effect, or effect the other way; inactive means flat fitted curve, though single readings scatter.
Assay: VP16 counterscreen qHTS for inhibitors of ROR gamma transcriptional activity;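 further: Gal4-VP16 expression switched on by copper sulfate through the metallothionein promoter; nearly all actives have a fitted effect of over 50% in size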
Conditions: Drosophila S2 Gal4-VP16 UAS-luciferase, luminescence, 20 h; series mostly up to 53.6 µM; activity, negative = inhibition: at the top concentration
On the % scale 0 is the no-effect control and ±100 the full control effect; potency means the concentration at half of the fitted maximal effect.

Structure (SMILES) | activity, negative = inhibition [%] | Potency
CC(C)c1ccc(NC(=S)NC2CC3C=CC2C3)cc1 (stereo unspecified) |  | 11.2 µM (active)
COc1ccc(C)cc1NC(=S)N1CCOCC1 | -2.62 | 
COC(=O)c1ccc(CSc2ccc3nnc(-c4ccccc4)n3n2)o1 |  | 20 µM (active)
CCOc1ccccc1/C=N/Nc1nc2ccccc2o1 |  | 7.08 µM (active)
O=C(Nc1cn(-c2ccccc2)nc1-c1ccccc1)c1ccccc1 | -10.9 | 
CCc1ccc(S(=O)(=O)Nc2cc3c(cc2N2CCCCC2)n(C)c(=O)c(=O)n3C)cc1 | 4.34 | 
COc1ccc(CNS(=O)(=O)c2ccc(-c3cnc(C4CC4)o3)cc2)cc1 | -15.3 | 
COC(=O)c1c(NC(=O)c2ccc(S(=O)(=O)N3CCOCC3)cc2)sc2c1CCN(C(C)C)C2 | -1.8 | 
CCc1cccc(NC(=S)N(CCN(C)C)C2CCN(C(C)C)CC2)c1 | 3.51 | 
COc1ccc(-c2nnc(SCC(=O)c3cccs3)o2)c(OC)c1 | -2.89 | 
O=C(O)CCC(=O)NCc1ccc2[nH]c3c(c2c1)CCCC3 | 0.514 | 
COc1ccc(NC(=O)c2cn(-c3ccccc3)nc2SC)cc1 | -0.895 | 
Clc1ccc(-c2nnc(SCc3nc4ccccc4s3)o2)cc1 | 24.3 | 
COc1cc2[nH]c(=S)n(Cc3ccc(C)o3)c(=O)c2cc1OC |  | 10 µM (active)
Cn1c(=O)c2c(nc(OCc3cccnc3)n2Cc2ccccc2)n(C)c1=O | -0.554 | 
Cc1cccc(N2C(=O)N3[C@H](c4ccc(F)cc4)[C@@H]4C(=O)N(C5CCCCC5)C(=O)[C@@H]4[C@]3(Cc3ccccc3)C2=O)c1 | -4.63 | 

Structure (SMILES) | activity, negative = inhibition [%] | Potency
Cc1cc(C)c(NC(=O)CSc2nc3ccncc3[nH]2)c(C)c1 | -3.75 | 
CC(=O)NCC(=O)N1CCC(n2nccc2NC(=O)CCCc2ccccc2)CC1 | 29 | 
Cc1ccc(Cn2c(C)c3cnn(CC(=O)NCc4ccccn4)c(=O)c3c2C)cc1 | -20.9 | 
C=CCNC(=S)NNc1ncnc2sc3c(c12)CC(C)(C)OC3 |  | 7.08 µM (active)
CCOC(=O)C1=C(C)Nc2nc3ccccc3n2C1c1cccs1 (stereo unspecified) |  | 5.01 µM (active)
O=C(Nc1ccc(S(=O)(=O)N2CCCCCC2)cc1)c1c(F)cccc1F | -14.4 | 
NC(N)=Nc1nc(-c2ccccc2)c2cc(Cl)ccc2n1 | -4.6 | 
CCOc1ccc(CCNC(=O)Nc2ccccc2)cc1OCC | 6.47 | 
COCCCNS(=O)(=O)c1cccc(S(=O)(=O)c2cccc(S(=O)(=O)NCCCOC)c2)c1 | -23.9 | 
C/C(=N\O)C1(C)N(O)C(C)(C)C(c2ccc(Br)cc2)=[N+]1[O-] (stereo unspecified) | 24.1 | 
COc1ccc(-c2nc3ccccc3c(=O)n2CCc2ccc(O)cc2)cc1 | 4.13 | 
CCC(=O)Nc1ccc(C(=O)Nc2ccc3c(c2)C(=O)N(CC2CCCO2)C3=O)cc1 (stereo unspecified) | -24.9 | 
O=C(CCN1c2ccccc2Sc2ccccc21)Nc1ccccc1 | -5.2 | 
CCN1CC(CN(C)Cc2nc(-c3ccc(Cl)cc3)no2)CC1=O (stereo unspecified) |  | 10 µM (active)
CCCNC(=O)CSc1nc(Cc2ccccc2)nc2ccccc12 | 13.9 | 

Reference: PubChem BioAssay AID2546 (National Center for Advancing Translational Sciences (NCATS), 2010)
